The source of these data is ChEMBL document CHEMBL3988442, “University of Dundee, Small-Polar-MMV Screening Library” (2021).

In all, about 48,000 compounds went through this assay and about 13,000 (27%) showed an effect of 50% or more. Some of the results follow.

For the assay, the system named is Wolbachia pipientis. Put plainly: Anti-Wolbachia Cell-Based Screen. It is filed as functional. Also on record: scale not given: in the data most compounds retested in dose-response had high values. The note with it: 5 µM.
For `CCN1CCN(Cc2csc(C(C)C)n2)CC1`, the “Percent Effect” value was -0.2652%.
To `CC(Cc1ccccc1Br)NC(=O)CCS(C)(=O)=O` (centres undefined) belongs 11.71%.
The value for `CN1CC2(CCNCC2)CC1C(=O)NCCCNc1cccnc1` (centres undefined) was 9.44%.
To `Cc1noc(C)c1CN1CC[C@H]2OCC[C@@]2(C(=O)N2CCCO2)C1.O=C(O)C(F)(F)F` belongs -1.065%; to `O=C1CSC(c2ccc3c(c2)OCO3)c2cn[nH]c2N1` (centres undefined), 128%; to `CN(c1ncccc1C#N)C1CCN(CCc2ccncc2)CC1`, -9.489%.
For the molecule `O=C(O)C(F)(F)F.c1ccc(NC[C@@H]2CCC[C@@H]3CN(Cc4cc[nH]n4)C[C@@H]32)nc1`, the “Percent Effect” value came to -6.028%.
To `COc1ccc(-c2ccccc2CCN)c(OC)c1` belongs 16.22%; to `Cc1cnc(N2CCC3(CC2)COCCN(C(C)C)C3)nc1.O=C(O)C(F)(F)F`, 7.175%.
To `Cc1cccc(CN2C[C@H](NS(C)(=O)=O)[C@@H]3OCCC[C@@H]32)n1.O=C(O)C(F)(F)F.O=C(O)C(F)(F)F` belongs -8.995%; to `O=C(NCC(=O)N1CCC2(CC1)OCCO2)c1ccoc1`, 92.23%.
To `CC(Cn1ccnc1)NCc1n[nH]c2c1CCC2` (centres undefined) belongs -9.016%.
Consider `Cc1noc(C)c1CN1C[C@H](OCC(=O)N(C)C)[C@H]2COC[C@H]21.O=C(O)C(F)(F)F`, for which the “Percent Effect” value was -5.936%.
The value for `COCCn1cc(C(=O)Nc2nc3c(s2)CCC3)c2ccccc21` was 108.8%.
The value for `CC(C)N1CCC(N(C)c2ccnc(N(C)C)n2)CC1` was 15.64%; that for `CC[C@H](C)[C@@H](CO)NC(C)Cc1ccc(Cl)cc1` (some centres undefined) was 125.5%; that for `CCc1noc(CN2CCOC3(CCCC3)C2)n1` was 98.78%.
For the molecule `CC(C)(C)n1cc(C2=CCN(CCNC(N)=O)CC2)cn1`, the “Percent Effect” value is given as -16.31%.
Turning to `Cc1noc(C)c1CN1C(=O)[C@H]2CC[C@@H]1CN(Cc1cscn1)C2`, the “Percent Effect” value is reported as -52.5%.
The value for `CC(C)N(C)Cc1cncc2c1CCN(C1CCOCC1)C2.Cl.Cl.Cl` was 97.34%; that for `O=C(C[C@@H]1COC[C@H]2CN(CC3CC3)C[C@@H]12)NCc1cccnc1.O=C(O)C(F)(F)F.O=C(O)C(F)(F)F` was 86.58%.
`Cc1cccc(-c2ncc(CNC(C)Cc3ncccc3C)cn2)c1` (centres undefined): the “Percent Effect” value is -7.429%.
To `NCC1(c2cccc(C(F)(F)F)c2)CCOCC1` belongs -0.8853%.
Consider `CNC(=O)c1cn(C(C)(C)C)c2ncccc12`, for which the “Percent Effect” value was 127%.
For `NC(=O)CC1CC2(CCNCC2)c2cc(F)ccc21.O=C(O)C(F)(F)F` (centres undefined), the “Percent Effect” value was 111.2%.
To `Cc1ncccc1OCC(=O)N1CCN[C@H]2CS(=O)(=O)C[C@H]21` belongs -3.722%.
Regarding `CC(C)NC(=O)[C@H]1C[C@H]2NCCO[C@@H]2C1`, the “Percent Effect” value is 34.99%.
As to `N#Cc1cccc(N2CCOC3(CNCCOC3)C2)n1` (centres undefined), the “Percent Effect” value is given as -42.42%.
To `CC(C)(C)n1cc(C2=CCN(CCN3CCCCCC3)CC2)cn1` belongs -14.66%; to `O=C(O)C(F)(F)F.c1cc(COC[C@H]2CCC[C@]23CNCCO3)ccn1`, 99.79%.
The value for `Fc1cccc(CN2C[C@@H]3CN(c4ncccn4)C[C@@H]3C2)c1.O=C(O)C(F)(F)F.O=C(O)C(F)(F)F` was 102.6%.
To `Cc1cc(CN2C[C@@H]3CN(C(=O)c4ccsc4)CCO[C@@H]3C2)no1.O=C(O)C(F)(F)F` belongs 15.19%; to `Cc1cnc(N2CCC[C@@H]3CN(CC(=O)N(C)C)C[C@@H]32)nc1.O=C(O)C(F)(F)F.O=C(O)C(F)(F)F`, -0.2022%.
Turning to `CCS(=O)(=O)N1CCN(C)c2ncccc2C1`, the “Percent Effect” value is 97.89%.
The value for `Cc1cccc(CN2CCO[C@H]3[C@H](Oc4ccccn4)CC[C@@H]32)n1.O=C(O)C(F)(F)F.O=C(O)C(F)(F)F.O=C(O)C(F)(F)F` was -5.124%; that for `CNC(=O)C1CCC2(CCNCC2)C1.O=C(O)C(F)(F)F` (centres undefined) was 1.559%.
As to `CN1CCN2C(=O)N(C3CCOCC3)C[C@H]2C1`, the “Percent Effect” value is listed as -7.245%.
The value for `CC(C)N1CCOC(c2ccnc(N(C)C)n2)C1` (centres undefined) was 82.78%.
Turning to `CNc1ncccc1C(=O)N1CCC2(CCN(C)C2)CC1`, the “Percent Effect” value is reported as -14.87%.
For `CC(C)CN1CCC2(CC1)CN(C(=O)C(C)C)C2.O=C(O)C(F)(F)F`, the “Percent Effect” value was -9.801%.
The value for `Cc1cccc(CN2CC[C@H]3[C@H]2CCN3C(=O)c2cnn(C)c2)n1.O=C(O)C(F)(F)F.O=C(O)C(F)(F)F` was -8.772%.
With `Cc1ncc2c(n1)CCCC2NC(=O)c1cnn(Cc2ccccc2)c1` (centres undefined), the “Percent Effect” value is 108%.
With `Cc1ccc(S(=O)(=O)N2C[C@@H]3CCN[C@@H]3C2)cc1`, the “Percent Effect” value is recorded as -12.06%.
The value for `COCCNC1(c2ccc(Cl)cc2)CCOCC1` was 5.533%; that for `COCCNC(=O)[C@H]1CN2CCC1C[C@@H]2Cn1cc(C(C)(C)C)nn1` (some centres undefined) was -20.26%.
For `O=C(C1CC(=O)N(c2ccccc2Br)C1)N1CCC2(CC1)OCCO2` (centres undefined), the “Percent Effect” value is reported as -9.549%.
To `O=C(Nc1cccnc1)[C@H]1CN(Cc2cccs2)C[C@H]2OCC[C@@H]12` belongs -5.403%.
To `CC(C(=O)N(C)C)N1CCCN(C(=O)Oc2ccccc2)CC1` (centres undefined) belongs -7.894%; to `O=C(C1CC=CC1)N1CCC2(CC1)OCCO2`, 105.5%; to `O=S(=O)(C1CC1)N1CCC2(CCCN(Cc3ccccn3)C2)CC1`, 112.9%.
To `CN(C)[C@@H]1CN(C(=O)Cc2ccccc2)[C@@H]2CCCO[C@H]12.O=C(O)C(F)(F)F` belongs 100.5%; to `N#Cc1cnc2ccccc2c1N1CCNCC1`, -0.76%.
Regarding `O=C(COc1cccc(F)c1)N1C[C@@H](O)[C@H](N2CCCC2)C1`, the “Percent Effect” value was -2.251%.
With `CCN1CCC2(CCC1=O)CN(c1ccnc(SC)n1)CCN2C` (centres undefined), the “Percent Effect” value was determined as -2.766%.
In the case of `Cc1cccnc1CC(C)NC1Cc2ccccc2C1` (centres undefined), the “Percent Effect” value is reported as -26.27%.
To `CCn1cc(CN2CCCN(C(=O)Cc3ccc(C)nc3)CC2)cn1` belongs 6.063%; to `Cn1cc(CN2C[C@H]3CCC[C@@]3(COc3ccccn3)C2)cn1.O=C(O)C(F)(F)F.O=C(O)C(F)(F)F`, 101.4%.
The value for `O=C(O)C(F)(F)F.O=C(O)C(F)(F)F.O=C([C@H]1CN(Cc2ccncc2)C[C@H]2OCC[C@@H]12)N1CCCCO1` was 11.08%; that for `CS(=O)(=O)NC[C@H]1OC[C@@H]2CN(Cc3cccnc3)CC[C@@H]21` was 117.5%; that for `N#Cc1ccc(NCCc2n[nH]c(=O)[nH]2)cc1Cl` was -5.304%.
To `CCc1cc(CNCc2ccccc2N(C)C2CCN(C)CC2)on1` belongs 10.76%; to `COc1c(CNCCc2c[nH]c3ccccc23)c(C)nn1C`, 86.16%.
As for `O=C(c1ncccn1)N1C[C@@H]2CN(CC3CC3)CCO[C@@H]2C1`, the “Percent Effect” value worked out at -1.954%.
The value for `CCN1CCCC12CCCN(c1ncccn1)C2.O=C(O)C(F)(F)F` (centres undefined) was 1.763%; that for `CN(C)c1ncc2c(n1)C1(CCN(Cc3cccnc3)C1)COC2` (centres undefined) was -5.079%.
The value for `CC(C)(C)c1cc(=O)[nH]c(C2(N)CCCCC2)n1.Cl` was -23.57%.
Consider `CCN(CC)C[C@H]1CN2CC[C@H]1C[C@@H]2CNC(=O)Nc1ccsc1`, for which the “Percent Effect” value is given as 12.78%.
Take `Cc1ncsc1CN1C[C@@H]2CCCO[C@@H]2[C@H](Nc2ccccn2)C1.O=C(O)C(F)(F)F.O=C(O)C(F)(F)F`: the “Percent Effect” value is listed as 103.9%.
To `CN1CCN2C(=O)N(c3ccccc3)C[C@H]2C1` belongs 3.165%; to `CC(C)C(=O)N1C[C@H]2CCCN[C@H]2C1.Cl`, -7.068%; to `O=C(Nc1cccnc1)[C@H]1CO[C@H]2CCNC[C@H]2C1.O=C(O)C(F)(F)F.O=C(O)C(F)(F)F`, 99.23%.
The value for `CSc1ncc(CN2C[C@H]3CC[C@@H]2CN(C2CCOCC2)C3)cn1` was -8.939%; that for `CC[C@H](C)[C@@H](CO)NC(C)Cc1ccc(C)cc1` (some centres undefined) was 96.84%; that for `CCc1nc(CN2CCN(C(=O)Cc3c(C)noc3C)CC2)cs1` was 0.6841%.
With `COc1ncccc1CN1C[C@H]2CCN(C(C)C)C[C@H]2C1.O=C(O)C(F)(F)F.O=C(O)C(F)(F)F`, the “Percent Effect” value is on record as 108.8%.
For the molecule `CC(C)(C)CC(=O)N1C[C@H]2CCN[C@H]2C1`, the “Percent Effect” value stood at 123.1%.
As to `NC(=O)c1cnn2c1NCC(CNCC1(c3ccccc3)CCC1)C2` (centres undefined), the “Percent Effect” value came to 92.2%.
Regarding `CC(=O)NC(C)C(=O)NCc1ccc(N2CCNC(=O)C2)cc1` (centres undefined), the “Percent Effect” value amounted to 100.5%.
To `Cc1ccc(N2CC[C@@H]3[C@@H]2CCN3Cc2ccsc2)nn1.O=C(O)C(F)(F)F.O=C(O)C(F)(F)F` belongs 101.6%.
To `COc1ccc2c(c1)C1(CCNCC1)CC2NC1CC1.Cl.Cl` (centres undefined) belongs 123.6%.
The value for `O=C(C1CCC1)N1CCO[C@@H]2CNC[C@@H]21` was 7.79%.
Turning to `Cc1ccccc1-n1cc(C2=CCN(CCN3CCOCC3)CC2)cn1`, the “Percent Effect” value was -7.999%.
To `CNS(=O)(=O)CC(=O)NC(C)Cc1cccc(Cl)c1` (centres undefined) belongs -8.41%; to `Cc1noc(C)c1CN1CC[C@H]2[C@H]1CCN2CC1CCOCC1.O=C(O)C(F)(F)F.O=C(O)C(F)(F)F`, 115.6%.
